Screening results: PubChem, several laboratories
EBV gp42 inh: Epstein-Barr virus gp42 inhibitors, primary screen, biochemical, uHTS, fluorescence polarization. Glycoprotein 42 (Epstein-Barr virus (strain AG876)), Q1HVG2. Fluorescence polarization binding assay, mP read-out. inhibition, % (tested at 21.74 µM). hit rate 0.42% among 220,000. AID 1085, 2008; in the data active means inhibition above about 50%
E coli Lon inh: inhibitors of E. coli Lon protease, primary screen, biochemical, fluorescence polarization. P0A9M0. purified E. coli Lon protease. inhibition, % at 7.94 µM. hit rate 0.42% among 360,000. AID 602123, 2011; in the data active means inhibition above about 13%, passing the limit was not always enough
MCL1-BIM inh: inhibitors of MCL1 binding to BIM-BH3, primary screen, biochemical, fluorescence polarization. GST-MCL1 / FITC-Bim-BH3 fluorescence polarization. hit rate 0.68% among 320,000. inhibition, % at 10.9 µM. Induced myeloid leukemia cell differentiation protein Mcl-1 (Homo sapiens), Q07820;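 active means inhibition above the mean inhibition of all tested compounds plus 3 SD, set per campaign, cut at about 40% in these data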;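 further: higher means more loss of mP so more displacement of Bim peptide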
Bcl-xL primary: inhibitors of human Bcl-xL, primary screen, biochemical, fluorescence polarization, HTS; Bcl-2-like protein 1 (Homo sapiens), Q07817; GST-Bcl-xL / FITC-Bim BH3 peptide fluorescence polarization; inhibition, % at 10.9 µM; hit rate 0.7% among 320,000; AID 2129, 2009;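 active means inhibition above the mean of all tested compounds plus 3 SD, cutoff set per campaign, cut at about 30% in these data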;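 further: inhibitors lower millipolarization by displacing the labeled peptide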
GLD-1 RNA inh: GLD-1/TGE RNA complex disruptors, primary screen, biochemical, fluorescence polarization; Female germline-specific tumor suppressor gld-1 (Caenorhabditis elegans), Q17339; purified GLD-1 + fluorescein TGE RNA; inhibition, % at 5.96 µM; hit rate 0.44% among 320,000; AID 2280, 2010;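 active means percent inhibition above a per-plate cutoff, the plate mean of test compounds plus 3 SD, cut at about 30% in these data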
Target sequence (Q17339 whole entry, looked up): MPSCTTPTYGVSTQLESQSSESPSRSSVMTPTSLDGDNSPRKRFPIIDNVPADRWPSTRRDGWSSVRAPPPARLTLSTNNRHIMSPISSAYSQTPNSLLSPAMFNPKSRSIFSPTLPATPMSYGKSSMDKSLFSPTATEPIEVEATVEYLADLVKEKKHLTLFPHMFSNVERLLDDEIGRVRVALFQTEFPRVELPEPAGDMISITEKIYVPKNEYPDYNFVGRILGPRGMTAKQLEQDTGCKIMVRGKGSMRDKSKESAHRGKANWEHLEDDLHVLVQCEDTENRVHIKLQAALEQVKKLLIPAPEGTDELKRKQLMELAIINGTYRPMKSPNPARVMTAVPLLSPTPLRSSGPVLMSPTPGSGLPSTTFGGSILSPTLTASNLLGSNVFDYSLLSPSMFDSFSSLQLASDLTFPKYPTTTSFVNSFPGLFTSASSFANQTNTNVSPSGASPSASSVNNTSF
MEX-5 binding: MEX-5 zinc finger RNA-binding disruptors – biochemical, C. elegans, fluorescence polarization, MLPCN library, primary screen; MEX-5/FITC-TCR2 RNA binding; stronger effect = lower value; activity score (negative = inhibition of binding), % at 10 µM; hit rate 0.38% among 300,000;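 active means inhibition past about -25% in most replicates, and total fluorescence under double the plate's negative control median, limit read from the data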
Each line names hits and unclear results; the compound was inactive in the other large screens. Sampled rows, rich in hits. Any-hit rate of the full collection: about 1.4%.

CCC(CO)Oc1cc(NCc2ccncc2)c2ncn(C(C)C)c2c1 (centres undefined)	none (no result: EBV gp42 inh, MCL1-BIM inh, Bcl-xL primary, MEX-5 binding)
Cc1cc(-c2ccc(N=Nc3c(S(=O)(=O)O)cc4cc(S(=O)(=O)O)cc(N)c4c3O)c(C)c2)ccc1N=Nc1c(S(=O)(=O)O)cc2cc(S(=O)(=O)O)cc(N)c2c1O	MCL1-BIM inh 96, Bcl-xL primary 65 (no result: EBV gp42 inh, E coli Lon inh, MEX-5 binding)
O=C(c1cc(F)ccc1F)C1CCCN(C(=O)CCCN2CCCCC2=O)C1 (centres undefined)	Bcl-xL primary 51
Oc1ccc2ccccc2c1C=Nc1ccc(Cl)cn1	EBV gp42 inh 82
C=CCn1c(Oc2ccc(C=O)cc2OCC)nc2c1c(=O)n(C)c(=O)n2C	none (no result: EBV gp42 inh)
Nc1c(C(=O)N/N=C/c2cccnc2)oc2nc(-c3ccccc3)cc(-c3ccco3)c12	MEX-5 binding -37
CC(C)c1ccc(NC(=O)COC(=O)c2nn(C)c(=O)c3ccccc23)cc1	none (no result: EBV gp42 inh, MCL1-BIM inh, Bcl-xL primary, MEX-5 binding)
COc1cccc(/C=N/NC(=O)c2ccc(=O)[nH]n2)c1O	MEX-5 binding -35
O=C(C1=NN(c2ccccc2)C2C(=O)N(c3ccccc3)C(=O)C12)c1ccccc1 (centres undefined)	EBV gp42 inh 59, MEX-5 binding -37
CN(C)CCN(C(=O)c1ccc2ccccc2c1)c1nc2c(F)cccc2s1	none (no result: EBV gp42 inh)
C[C@@H]1CCCCO[C@@H](CN(C)Cc2ccncc2)[C@@H](C)CN([C@H](C)CO)C(=O)c2cc(NC(=O)c3ccccc3)ccc2O1	none (no result: EBV gp42 inh, MCL1-BIM inh, Bcl-xL primary, GLD-1 RNA inh, MEX-5 binding)
C=CCn1c(C)cc(C(=O)COC(=O)COc2ccccc2C#N)c1C	EBV gp42 inh 90
N#Cc1cc2c(nc1S(=O)(=O)Cc1ccccc1)CCCC2	none
COc1ccc(NC(=O)/C(Cl)=C(/Cl)S(=O)Cc2ccccc2Cl)cn1 (centres undefined)	none (no result: E coli Lon inh, MCL1-BIM inh, Bcl-xL primary, GLD-1 RNA inh, MEX-5 binding)
COc1cc(C2C=C(c3cccs3)Nc3ncnn32)cc(OC)c1OC (centres undefined)	EBV gp42 inh 105, E coli Lon inh active (no result: MCL1-BIM inh, Bcl-xL primary, GLD-1 RNA inh, MEX-5 binding)
N#C/C(=C\c1cccnc1)C(=O)Nc1ccccc1	Bcl-xL primary 30.7 (no result: MEX-5 binding)
CCOC(=O)Cc1nc2ccccc2n(CC#N)c1=O	MEX-5 binding -33
Cc1nc(S/C(=C/c2ccc(-c3ccc(C(=O)O)cc3)o2)C(=O)O)n[nH]1	MEX-5 binding -80.5
c1ccc2c(SCc3cn4ccccc4n3)nncc2c1	Bcl-xL primary 54
S=C(Nc1ccc2nsnc2c1)N1CCCCCC1	Bcl-xL primary 32
O=C(CN1CCc2ccccc21)NCc1ccc2c(c1)OCO2	none
CC1(OC(=O)C2CCCC2)C(=O)C=C2C=C(c3ccsc3)N(C3CCCCC3)C=C2C1=O (centres undefined)	Bcl-xL primary 30
O=C(/C=C/c1ccc2c(c1)S(=O)(=O)N(Cc1ccccc1)[C@H]2CC(=O)N1CCOCC1)N1CCOCC1	none (no result: EBV gp42 inh, MCL1-BIM inh, Bcl-xL primary, MEX-5 binding)
Cc1ccc(S(=O)(=O)N(CCCc2c(C)nc[nH]c2=O)c2ccccc2)cc1	none (no result: EBV gp42 inh, MCL1-BIM inh, Bcl-xL primary, GLD-1 RNA inh, MEX-5 binding)
CCOc1ccccc1N1CC(C(=O)Nc2c(C)n(C)n(-c3ccccc3)c2=O)CC1=O (centres undefined)	none
Cc1cccn2c(=O)c3cc(C(=O)NCc4ccco4)c(=N)n(CCc4ccccc4)c3nc12	Bcl-xL primary 32.5 (no result: MEX-5 binding)
CC(=O)c1ccc(-c2ccc(/C=C(/Sc3n[nH]c(C)n3)C(=O)O)o2)cc1	MEX-5 binding -35.0
CCC(C)(C)NC(=O)C(c1ccc(C)cc1)N(CC1CCCO1)C(=O)c1csnn1 (centres undefined)	none (no result: EBV gp42 inh)
